Results on 15 molecules are retold here after PubChem BioAssay.

Assay [1] deals with Nuclear receptor coactivator 3 (Homo sapiens) (UniProt Q9Y6Q9). As to the kind of experiment: NCOA3 GAL4-fusion reporter inhibition – cell-based, luminescence, quadruplicate, confirmation (AID 588792;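 active = mean inhibition over 43.08%, the solvent-only control mean plus 3 SD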;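 note: 0% = DMSO treated cells and 100% = gossypol at 36 µM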). The following applies: HEK293 GAL4-SRC3 luciferase reporter, at 3.6 µM, active compounds read high.
Assay [2] relates to transactivating tegument protein VP16 (Human herpesvirus 1), Gal4-VP16 luciferase reporter. As to the kind of experiment: repression of VP16-driven luciferase reporter – cell-based, luminescence, high throughput, counter-screen for SRC3 inhibitor project (AID 588794). The following applies: mammalian cells, at 3.6 µM, active compounds read high.
In assay [3] the target is Nuclear receptor coactivator 1 (Homo sapiens) (UniProt Q15788). As to the kind of experiment: NCOA1 GAL4-fusion reporter inhibition – cell-based, luminescence, quadruplicate, confirmation (AID 588820;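 active = mean inhibition above 46.68%, the untreated control wells mean plus 3 SD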;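 note: 0% = DMSO wells and 100% = gossypol 36 µM treated wells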). The following applies: HEK293 GAL4-SRC1 luciferase reporter, at 3.6 µM, active compounds read high.
Assay [4] can be described thus: repression of VP16-driven luciferase reporter – cell-based, luminescence, high throughput, counter-screen for SRC1 inhibitor project (AID 588824; in the data active = inhibition above about 25%). The following applies: cell-based VP16 transactivation luciferase luminescence; at 3.6 µM; active compounds read high.
Assay [5] addresses Nuclear receptor subfamily 5 group A member 2 (Homo sapiens) (UniProt O00482). As to the kind of experiment: NR5A2 activity suppression in reporter cells – cell-based, luminescence, confirmation (AID 651613; in the data active = inhibition above about 42%;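 note: HEK293T cells co-transfected with LRH-1 and StAR promoter luciferase reporter; 0% = vehicle wells and 100% = parental cells lacking receptor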). The following applies: cell-based LRH-1 luciferase reporter, inverse agonism; at 3.6 µM; active compounds read high.
The target in assay [6] is Steroidogenic factor 1 (Homo sapiens) (UniProt Q13285). As to the kind of experiment: inverse agonism at SF1 nuclear receptor – cell-based, luminescence, high throughput, counter-screen for LRH-1 inverse agonist project (AID 651614; in the data active = inhibition above about 44%;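 note: cells cotransfected with StAR promoter reporter and SF1 expression vector; 0% = vehicle on cells with receptor and 100% = vehicle on cells lacking receptor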). The following applies: cell-based SF1 luciferase reporter, at 3.6 µM, active compounds read high.
Assay [7] deals with transactivating tegument protein VP16 (Human herpesvirus 1). As to the kind of experiment: compounds suppressing VP16-driven luciferase signal – cell-based, luminescence, single concentration, counter-screen for SRC2 inhibitor project (AID 652007; in the data active = inhibition above about 36%). The following applies: cell-based VP16 transactivation luciferase reporter, at 8.9 µM, active compounds read high.
Assay [8] has as its target Nuclear receptor coactivator 2 (Homo sapiens) (UniProt Q15596). As to the kind of experiment: inhibition of GAL4-SRC2 driven luciferase expression – cell-based, luminescence, HEK293, triplicate, confirmation (AID 652008;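 active = mean inhibition above 46.5%, the solvent-only control mean plus 3 SD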;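 note: 0% = DMSO-treated cells and 100% = Gossypol at 36 µM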). The following applies: HEK293 GAL4-SRC2 luciferase reporter, at 8.9 µM, active compounds read high.
A short description of assay [9]: StAR promoter reporter inhibitors, counter-screen for LRH-1 inverse agonist project, cell-based, luminescence, high throughput (AID 651611; in the data active = inhibition above about 28%). The following applies: StAR promoter luciferase reporter counterscreen, at 3.6 µM, active compounds read high.
Assay [10] is described as follows: compounds suppressing VP16-driven luciferase signal – cell-based, luminescence, high throughput, counter-screen for LRH-1 inverse agonist project (AID 651615; in the data active = inhibition above about 33%). The following applies: Gal4-VP16 luciferase reporter cells, at 3.6 µM, active compounds read high.

SMILES strings stand for the structures. Values joined by “and” are separate entries in the source; they are usually repeats but may differ in a detail not shown here. Identical values can stand only once. Values without a mark were called inactive. Active and inactive are the calls of the source. Cut-off read from the data, not from the text of the source, unless noted: active = inhibition above about 30%; inactive = the rest.

Chain of Nuclear receptor subfamily 5 group A member 2 (Homo sapiens) (O00482 whole entry, looked up): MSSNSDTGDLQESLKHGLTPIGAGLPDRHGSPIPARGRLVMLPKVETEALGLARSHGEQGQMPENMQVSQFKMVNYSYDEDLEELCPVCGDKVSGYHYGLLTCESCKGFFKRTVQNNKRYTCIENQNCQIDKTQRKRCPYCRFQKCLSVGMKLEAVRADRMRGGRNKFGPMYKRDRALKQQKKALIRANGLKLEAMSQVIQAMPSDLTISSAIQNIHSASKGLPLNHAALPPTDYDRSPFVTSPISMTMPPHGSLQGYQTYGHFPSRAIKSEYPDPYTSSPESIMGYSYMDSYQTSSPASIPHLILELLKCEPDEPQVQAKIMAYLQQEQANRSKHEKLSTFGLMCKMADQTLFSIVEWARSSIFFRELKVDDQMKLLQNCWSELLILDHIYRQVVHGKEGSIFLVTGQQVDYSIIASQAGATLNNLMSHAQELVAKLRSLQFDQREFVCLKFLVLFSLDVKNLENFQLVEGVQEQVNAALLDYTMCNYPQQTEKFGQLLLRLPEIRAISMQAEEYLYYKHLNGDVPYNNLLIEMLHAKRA
Chain of Steroidogenic factor 1 (Homo sapiens) (Q13285 whole entry, looked up): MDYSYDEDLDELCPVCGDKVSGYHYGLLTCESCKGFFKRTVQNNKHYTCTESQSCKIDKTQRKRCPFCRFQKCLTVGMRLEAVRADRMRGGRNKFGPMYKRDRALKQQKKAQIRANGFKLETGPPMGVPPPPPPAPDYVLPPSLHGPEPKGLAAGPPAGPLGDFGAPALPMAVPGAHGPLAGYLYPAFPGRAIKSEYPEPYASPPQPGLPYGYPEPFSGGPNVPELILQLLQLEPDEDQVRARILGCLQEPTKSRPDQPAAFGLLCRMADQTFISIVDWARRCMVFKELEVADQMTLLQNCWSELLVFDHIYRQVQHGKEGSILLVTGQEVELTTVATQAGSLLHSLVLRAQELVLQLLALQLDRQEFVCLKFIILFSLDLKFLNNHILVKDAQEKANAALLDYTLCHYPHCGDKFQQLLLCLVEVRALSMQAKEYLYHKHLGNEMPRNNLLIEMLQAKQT
Chain of Nuclear receptor coactivator 3 (Homo sapiens) (Q9Y6Q9 whole entry, looked up, the tested form may be a part): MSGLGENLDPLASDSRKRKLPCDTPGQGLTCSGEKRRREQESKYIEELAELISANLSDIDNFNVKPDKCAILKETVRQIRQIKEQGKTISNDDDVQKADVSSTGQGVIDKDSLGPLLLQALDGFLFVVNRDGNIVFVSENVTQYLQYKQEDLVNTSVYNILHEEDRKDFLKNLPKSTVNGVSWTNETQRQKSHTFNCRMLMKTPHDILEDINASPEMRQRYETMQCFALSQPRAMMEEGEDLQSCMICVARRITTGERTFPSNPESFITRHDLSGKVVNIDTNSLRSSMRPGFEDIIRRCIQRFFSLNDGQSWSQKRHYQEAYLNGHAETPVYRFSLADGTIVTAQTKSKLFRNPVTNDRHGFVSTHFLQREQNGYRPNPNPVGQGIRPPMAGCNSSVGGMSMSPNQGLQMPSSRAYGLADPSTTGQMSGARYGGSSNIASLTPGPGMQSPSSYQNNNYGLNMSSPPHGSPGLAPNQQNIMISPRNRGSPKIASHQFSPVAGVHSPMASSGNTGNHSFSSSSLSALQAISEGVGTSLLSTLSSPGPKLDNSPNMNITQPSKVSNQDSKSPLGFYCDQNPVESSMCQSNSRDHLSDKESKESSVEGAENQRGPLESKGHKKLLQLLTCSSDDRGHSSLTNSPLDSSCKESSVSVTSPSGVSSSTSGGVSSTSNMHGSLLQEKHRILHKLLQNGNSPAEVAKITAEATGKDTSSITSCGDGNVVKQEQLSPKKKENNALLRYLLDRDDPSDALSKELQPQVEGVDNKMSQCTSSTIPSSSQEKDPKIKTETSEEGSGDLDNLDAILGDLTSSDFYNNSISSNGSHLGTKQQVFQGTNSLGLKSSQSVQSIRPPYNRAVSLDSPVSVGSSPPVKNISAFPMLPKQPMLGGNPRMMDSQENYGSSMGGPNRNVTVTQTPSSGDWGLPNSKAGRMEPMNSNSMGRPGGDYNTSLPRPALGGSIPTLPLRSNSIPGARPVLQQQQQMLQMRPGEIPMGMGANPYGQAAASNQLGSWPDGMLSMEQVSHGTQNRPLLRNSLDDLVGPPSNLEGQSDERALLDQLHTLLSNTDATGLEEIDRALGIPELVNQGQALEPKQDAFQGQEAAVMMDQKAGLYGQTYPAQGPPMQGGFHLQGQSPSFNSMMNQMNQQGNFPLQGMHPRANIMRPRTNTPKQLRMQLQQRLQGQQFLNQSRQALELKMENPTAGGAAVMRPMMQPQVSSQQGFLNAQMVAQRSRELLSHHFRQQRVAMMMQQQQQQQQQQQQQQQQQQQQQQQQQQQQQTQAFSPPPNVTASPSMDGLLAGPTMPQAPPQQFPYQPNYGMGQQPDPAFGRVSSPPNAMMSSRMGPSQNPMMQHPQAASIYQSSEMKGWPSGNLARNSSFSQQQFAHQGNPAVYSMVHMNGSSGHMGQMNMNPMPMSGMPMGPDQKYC
Chain of Nuclear receptor coactivator 2 (Homo sapiens) (Q15596 whole entry, looked up, the tested form may be a part): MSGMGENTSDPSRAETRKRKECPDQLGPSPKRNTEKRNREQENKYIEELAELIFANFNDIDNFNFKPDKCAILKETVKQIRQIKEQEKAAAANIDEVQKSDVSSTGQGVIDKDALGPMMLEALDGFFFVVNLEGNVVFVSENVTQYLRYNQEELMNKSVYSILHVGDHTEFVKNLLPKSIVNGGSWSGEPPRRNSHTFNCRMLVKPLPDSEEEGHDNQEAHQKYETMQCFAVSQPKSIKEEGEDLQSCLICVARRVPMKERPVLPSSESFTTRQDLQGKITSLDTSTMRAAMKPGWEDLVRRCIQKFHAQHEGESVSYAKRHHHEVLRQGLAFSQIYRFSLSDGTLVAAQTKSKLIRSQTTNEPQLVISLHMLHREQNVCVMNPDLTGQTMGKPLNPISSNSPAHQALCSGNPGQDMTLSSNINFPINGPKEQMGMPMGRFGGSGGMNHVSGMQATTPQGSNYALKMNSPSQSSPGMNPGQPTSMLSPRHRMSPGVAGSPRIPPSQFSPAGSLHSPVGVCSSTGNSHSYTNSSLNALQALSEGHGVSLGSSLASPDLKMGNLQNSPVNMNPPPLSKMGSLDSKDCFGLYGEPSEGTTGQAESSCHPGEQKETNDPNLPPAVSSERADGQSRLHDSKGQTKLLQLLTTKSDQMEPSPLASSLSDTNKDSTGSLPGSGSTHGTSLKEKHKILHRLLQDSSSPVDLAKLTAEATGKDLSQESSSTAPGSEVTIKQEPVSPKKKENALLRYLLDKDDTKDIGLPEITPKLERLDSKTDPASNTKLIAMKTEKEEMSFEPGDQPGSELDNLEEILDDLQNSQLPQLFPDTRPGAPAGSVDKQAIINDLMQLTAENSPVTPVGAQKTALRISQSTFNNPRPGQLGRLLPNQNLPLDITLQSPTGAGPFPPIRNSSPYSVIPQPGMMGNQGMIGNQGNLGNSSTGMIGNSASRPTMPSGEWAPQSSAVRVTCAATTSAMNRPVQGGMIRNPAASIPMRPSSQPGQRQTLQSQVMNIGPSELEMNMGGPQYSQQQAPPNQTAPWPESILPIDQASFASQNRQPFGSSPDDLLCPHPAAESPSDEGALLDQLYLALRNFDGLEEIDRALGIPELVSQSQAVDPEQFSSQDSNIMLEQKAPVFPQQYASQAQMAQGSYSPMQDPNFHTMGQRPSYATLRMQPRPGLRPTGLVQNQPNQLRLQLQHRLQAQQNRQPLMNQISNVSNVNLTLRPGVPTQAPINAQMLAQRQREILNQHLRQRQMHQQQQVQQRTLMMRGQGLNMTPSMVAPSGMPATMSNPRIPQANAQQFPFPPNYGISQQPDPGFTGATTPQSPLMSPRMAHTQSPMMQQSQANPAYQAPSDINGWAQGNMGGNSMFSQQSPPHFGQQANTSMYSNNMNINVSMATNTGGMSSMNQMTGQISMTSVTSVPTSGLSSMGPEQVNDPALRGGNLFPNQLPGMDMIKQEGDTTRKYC

Consider `COc1ccc(CC2C(=O)NC(C)C(=O)N(C)C3C(=O)N(C)C(Cc4ccc(O)c(c4)Oc4ccc(cc4)C3O)C(=O)NC(C)C(=O)NC(C)C(=O)N2C)cc1` (stereo not given), for which the inhibition in assay [1] was 98.6% (active); in assay [2] it was 96.7% (active); in [3] it was 94.8% (active); in assay [4], 95.5% (active); in assay [5] it was 111% (active); in assay [6], 98.8% (active). Also, the inhibition is 80.4% (active) in assay [7] and 77.1% (active) in assay [8].
For the molecule `CC12CCC3C(CCC4(O)CC(O)CCC34C=O)C1(O)CCC2C1=CC(=O)OC1` (stereo not given), the inhibition is 90% (active) in assay [1]; 67.4% (active) in assay [2]; 14.4% in [3]; 67.5% (active) in [4]; 109% (active) in assay [5]; 96.2% (active) in assay [6].
`C=C1C(=O)O[C@@H]2C[C@@H](C)[C@@H]3C=CC(=O)[C@@]3(C)[C@@H](O)[C@H]12`: the inhibition was 42.1% in assay [1]; 92.5% (active) in assay [2]; 91.7% (active) in assay [4]; 96% (active) in [7]; 93.7% (active) in assay [8].
For `NC(=O)c1cn(C2OC(CO)C(O)C2O)c2ncnc(N)c12` (stereo not given), the inhibition was 96.2% (active) and 97.7% (active) in assay [1]; 97.7% (active) and 97.3% (active) in assay [2]; 90% (active) and 90.1% (active) in assay [3]; 97.9% (active) and 96% (active) in [4]; 94.2% (active) and 95% (active) in [9]; 109% (active) and 110% (active) in assay [5]. Moreover, the inhibition in [6] is 96.8% (active) and 98% (active); in [10] it was 95.5% (active) and 97.3% (active); in assay [7], 65% (active) and 66.1% (active); in assay [8], 67.3% (active) and 73.3% (active).
As for `COc1ccc(CC2NCC(O)C2OC(C)=O)cc1` (stereo not given), the inhibition in assay [1] is 98.6% (active); in assay [2], 96.7% (active); in assay [3], 96.2% (active); in assay [4], 96.6% (active); in assay [9], 96.6% (active); in assay [5] it was 111% (active). The inhibition is 98.3% (active) in [6], 96.1% (active) in assay [10], 84.6% (active) in [7] and 82.5% (active) in [8].
As for `O=c1[nH]c(O)c(N=Nc2ccc3c(c2)OCCO3)c(=O)[nH]1`, the inhibition in [1] is 53.3% (active); in assay [2], 25.7%; in [3], 6.27%; in assay [4] it was -1.38%; in [9] it was 22.6%; in assay [5], 9.98%. In addition, the inhibition was 42.1% in assay [6], 9.89% in [10], 33.9% in assay [7] and 63.6% (active) in assay [8].
Turning to `CC(=O)OCC12CC(OC(=O)CC(C)C)C(C)=CC1OC1C(O)C(OC(C)=O)C2(C)C12CO2` (stereo not given), the inhibition in assay [1] is 95.1% (active); in assay [2], 91.9% (active); in assay [3], 88.5% (active); in assay [4], 88.9% (active); in assay [9], 97% (active); in [5] it was 110% (active). In addition, the inhibition in assay [6] was 98.3% (active); in [10], 97.8% (active); in assay [7], 79.1% (active); in [8], 75.4% (active).
On to `C[C@H]1C[C@@H](C)C(=O)[C@@H]([C@H](O)CC2CC(=O)NC(=O)C2)C1`, for which the inhibition in assay [1] is 96.7% (active); in [2], 92.3% (active); in [3], 82.3% (active); in assay [4], 91.3% (active); in assay [5], 110% (active); in assay [6], 97.9% (active). Also, the inhibition in assay [7] is 63.2% (active); in assay [8], 62.9% (active).
As to `CCN1CCN(c2ncnc3ccc(Br)cc23)CC1`, the inhibition in assay [1] is 56.6% (active); in [2] it was 54.3% (active); in [3] it was 72.2% (active); in assay [4], 44.9% (active); in assay [7] it was 2.45%; in [8] it was 36.7%.
As to `O=C1CN=C(c2ccc[nH]2)c2cc(Cl)ccc2N1`, the inhibition in assay [1] was 76% (active); in assay [2] it was 57.9% (active); in assay [3], 53.3% (active); in assay [4], 57.5% (active); in assay [7] it was 30.2%; in [8], 44%.
As to `C[C@@H]1O[C@@H](O[C@@H]2C=C3CCC4C(CC[C@]5(C)[C@@H](c6ccc(=O)oc6)CC[C@]45O)[C@@]3(C)CC2)[C@H](O)[C@H](O)[C@H]1O` (stereo not given in full), the inhibition in assay [1] was 97.5% (active); in assay [2] it was 90.9% (active); in assay [3], 84.9% (active); in assay [4], 89.9% (active); in assay [9], 97% (active); in assay [5] it was 110% (active). For the same molecule, the inhibition in assay [6] is 98.9% (active); in assay [10] it was 96.5% (active); in assay [7] it was 74.1% (active); in assay [8], 60.1% (active).
With `COc1ccc2c(c1)[nH]c1c(C)nccc12`, the inhibition in [1] is 79% (active); in assay [2], 48.6% (active); in assay [3], 63.4% (active); in [4], 51.4% (active); in assay [7], 9.1%; in assay [8], 42.9%.
On to `CC(=O)OC1CC(OC2C(O)CC(OC3C(O)CC(OC4CCC5(C)C(CCC6C5CCC5(C)C(C7=CC(=O)OC7)C(O)CC65O)C4)OC3C)OC2C)OC(C)C1OC1OC(CO)C(O)C(O)C1O` (stereo not given), for which the inhibition was 93.4% (active) in [1]; 79.7% (active) in assay [2]; 39.1% in assay [3]; 72.8% (active) in [4]; 97.7% (active) in [9]; 111% (active) in assay [5]. Also, the inhibition in assay [6] is 99.3% (active); in assay [10], 85.1% (active); in assay [7], 61.8% (active); in [8] it was 13.5%.
On to `C[C@]12CC[C@H](O)C[C@H]1CC[C@@H]1[C@@H]2CC[C@]2(C)[C@@H](C3=CC(=O)OC3)CC[C@]12O`, for which the inhibition in assay [1] is 95.3% (active); in assay [2], 82.7% (active); in assay [3], 58.7% (active); in [4] it was 80.1% (active); in assay [9], 95.7% (active); in assay [5], 110% (active). Besides, the inhibition in assay [6] is 97.4% (active); in assay [10], 87% (active); in assay [7], 56% (active); in [8], 30.2%.
Regarding `N#Cc1cn(C2OC(CO)C(O)C2O)c2ncnc(N)c12` (stereo not given), the inhibition is 81.4% (active) in assay [1]; 91.3% (active) in [2]; -24% in assay [3]; 89.7% (active) in assay [4]; 82% (active) in assay [9]; 107% (active) in assay [5]. Moreover, the inhibition is 94.1% (active) in [6], 91% (active) in assay [10], 30.4% in [7] and 48.3% (active) in assay [8].
